IMPase inh = IMPase inhibition in cells; P97697; CHO-M1 cells, IP1 accumulation, HTRF TR-FRET ratio; inhibition (IP1 accumulation), % at 46.1 µM; 120,000 tested, under 10 active; AID 901; active = well fitted curve in the direction sought with a large enough effect in the signal ratio, not every such curve was filed as active; inconclusive = small, poorly fitted or top-dose-only effect, or a change in a side signal; inactive = no such curve, though single readings can be large or run the other way; the % refers to the signal ratio;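 note: cells stimulated with carbachol in lithium chloride buffer; higher means more IMPase inhibition seen as more IP1 and lower FRET ratio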
Target sequence (P97697 whole entry, looked up): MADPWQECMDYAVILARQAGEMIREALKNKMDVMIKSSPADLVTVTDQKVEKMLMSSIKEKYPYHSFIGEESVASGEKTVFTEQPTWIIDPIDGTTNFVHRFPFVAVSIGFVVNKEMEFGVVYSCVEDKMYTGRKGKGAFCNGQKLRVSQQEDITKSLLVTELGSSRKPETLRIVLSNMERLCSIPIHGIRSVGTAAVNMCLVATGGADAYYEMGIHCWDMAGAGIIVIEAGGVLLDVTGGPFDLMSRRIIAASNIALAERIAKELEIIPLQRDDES
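CHO-M1, 2000 cells/well, cultured 16–30 h; cpd up to 46 uM; carbachol (50 uM solution, stimulation buffer w/ 50 mM LiCl, pH 7.4), 30 min 37C; IP-One TR-FRET, 10 min RT; Ex 320/Em 665, 620; Hill-fit AC50.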
12-hLO inh = blocks human 12-lipoxygenase activity; P18054; purified 12-hLO, xylenol orange hydroperoxide absorbance; Potency, µM (titrated, usually from 57.1 µM), most hits filed as inhibitors; 0.12% of 150,000 active; note: nearly all actives have a fitted effect of over 55% in size
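Xylenol orange chromogenic assay: hydroperoxide from 12hLO oxidises Fe(II), giving red-shifted Fe(III)-XO absorbance. Conditions: 150 nM enzyme, 40 uM arachidonic acid, 25 mM Hepes pH 7.0, 0.01% Triton X-100, 30 min, room temperature.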
ALOX15B inhib = inhibitors of human 15-lipoxygenase 2 (ALOX15B). O15296. purified 15hLO-2, xylenol orange hydroperoxide absorbance. Potency, µM (highest dose often 57.1 µM), most hits filed as inhibitors. 0.56% of 110,000 active; note: nearly all actives have a fitted effect of over 60% in size
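Read-out: hydroperoxide product oxidises ferrous iron, measured as xylenol orange complex via the 573-to-405 nm absorbance ratio after 30 min. Reaction: 50 nM enzyme, 15 min compound preincubation, 45 uM arachidonic acid, 90 min RT, Hepes pH 7.5 with Triton X-100.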
PNC assembly inh = blocks assembly of the perinucleolar compartment; PC3M PTB-GFP, PNC prevalence imaging, 16 h; active compounds read low; activity change (PNC), negative = inhibition, % at 10 µM; 3.1% of 140,000 active; AID 2417;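 active = readout at or below -70, meaning at least 70% loss of cells showing the perinucleolar compartment, a nuclear body marking cancer cells; inconclusive = readout between -30 and a set limit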
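Compounds are pinned in duplicate onto adhered PC3M cells stably expressing GFP-tagged PTB and incubated 16 h at 37 C. Cells are then fixed, nuclei stained with Hoechst, and PNC-positive cells counted.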
Numbers stand for hits; i = inactive; ? = inconclusive; nt = no result shown; [ ] = another dose, or the depositor's remark. Only some compounds are listed: those with a hit (about 3% of all), similar ones and a draw of the others. Unless noted, calls come from the whole dose curve; as a rule, active = well fitted curve in the direction sought with a large enough effect; inconclusive = small, poorly fitted or top-dose-only effect, or another doubt; inactive = no such curve, though single readings can be large; an effect the other way counts as inactive or inconclusive.

SMILES | IMPase inh | 12-hLO inh | ALOX15B inhib | PNC assembly inh
[Cu].[O-]/N=C1/C(=[OH+])Nc2ccccc21.[O-]Nc1c(O)[nH]c2ccccc12 | nt | i[11.4 µM] | i[11.4 µM] | nt
COc1ccc(NC2C[C@H]3CCCC(=O)N4CC[C@@H](C2)[C@@H]34)cc1 (some centres not stated) | nt | i[0.00818 µM] | i[0.0915 µM] | nt
Cc1ccc(NCC(=O)NNC2=NCCC2)c(C)c1 | nt | i | nt | i
CCc1ccc(S(=O)(=O)/N=C2/C=C(Sc3ncn[nH]3)C(=O)c3ccccc32)cc1 | nt | ? | nt | -123
CCOC(=O)c1c(O)[nH]c(=O)c(CC)c1C | nt | i[11.4 µM] | i[11.4 µM] | nt
Cc1ccc(Cc2cnc(NC(=O)c3ccco3)s2)cc1 | i | i | i | i
COC(=O)Cn1c(=NC(=O)CN2C(=O)CCC2=O)sc2cc(S(N)(=O)=O)ccc21 | nt | i | nt | i
O=C(COC(=O)CC12CC3CC(CC(C3)C1)C2)Nc1ncc(Cl)cc1Cl | i | i | i | i
CCC(C)[C@@H](C(=O)NCC1CCC(C(=O)O)CC1)n1nnc2ccccc2c1=O (some centres not stated) | i | i | i | i
O=C(N/N=C/c1cccc(F)c1)c1c(O)c2c([nH]c1=O)CCCC2 | nt | i | nt | -114.2
COc1cc(C2CC(=O)N3CN(c4ccccc4C)CSC3=C2C#N)cc(OC)c1OC (configuration not stated) | i | ? | ? | i
COc1ccc(C(=O)Nc2cc(OC)ccc2OC)cc1 | i | i | i | i
Cc1ccc(/C=c2\s/c(=C(/C#N)C(=O)N3CCCC3)n(Cc3ccco3)c2=O)s1 | i | i | ? | -90
Cc1cc(C)c(/C=N/n2c(C)cc(C)c(C#N)c2=O)c(C)c1 | nt | i | nt | i
COc1cc(NC(=O)c2ccccc2Cl)c(OC)cc1NC(=O)CN1CCOCC1 | i | i | i | -90
COc1ccccc1NC(=O)CN1CCN(Cc2ccccc2)CC1 | i | i | i | -87
CCN(CC)Cc1c(O)ccc2c(=O)c(Oc3ccccc3OC)coc12 | i | i | i | -80.1
COc1ccc(C(=O)Nc2cc(OC)nc(OC)n2)cc1 | i | i | nt | -81
CCCCCCCCCCCCCc1ccco1 | nt | i | i | nt
CCOc1ccc(CNC(=S)N/N=C/c2cccnc2)cc1 | nt | i | nt | ?
O=C(Cc1coc2ccc3ccccc3c12)NCc1ccccc1 | i | i | i | i
O=c1cc(-c2ccccc2)nc2nc(-c3ccco3)[nH]n12 | i | i | i | -116.6
COc1ccc(-n2c(=O)c(-c3cccc(C#N)c3)nc3cnc(N4CCNCC4)nc32)cc1 | nt | nt | i | nt
Cc1ccc(S(=O)(=O)N2c3ccccc3OCC2C(C)(C)C)cc1 (configuration not stated) | i | i | nt | -100
Brc1ccc(-c2noc(COc3ccc4c(c3)CCC4)n2)o1 | i | i | i | -80
SMILES | IMPase inh | 12-hLO inh | ALOX15B inhib | PNC assembly inh
COc1ccc(CCNC(=O)CSc2nnc(Cc3csc(N)n3)n2C)cc1OC | i | i | i | -94.9
CC1(C(=O)O)Cc2ccccc2C(=O)O1 (configuration not stated) | i | i | i | -101
Cc1cc(N(C(=O)c2ccco2)C(C(=O)NC2CCCCC2)c2ccccc2)ccc1-n1cnnn1 (configuration not stated) | i | i | i | i
O=C(Nc1ncc(Cc2ccc(SC(F)F)cc2)s1)c1ccc(OC(F)F)cc1 | nt | i | nt | -85.6
COc1ccc(-c2nc3ccccc3n2Cc2ccc(Cl)cc2)cc1 | i | nt | nt | nt
CCOC(=O)C1=NN(c2ccccc2C)C2=NC(C)=C(C(=O)OC)C(c3cccc(OC)c3)N12 (configuration not stated) | nt | i | nt | ?
OCC[C@@H]1C[C@@H](O)[C@H](O)[C@]2(CCCCO2)O1 | nt | i | nt | i
COc1ccc(-c2noc(COc3cc(C)ccc3C)n2)cc1OC | i | nt | nt | nt
CC(C)C(=O)NC(=S)Nc1ccc(S(=O)(=O)Nc2ccccc2)cc1 | nt | i | nt | ?
CN1CCCC1CCNS(=O)(=O)c1ccc(Br)cc1 (configuration not stated) | i | i | nt | -109.2
CC1=C(C(=O)OCC2CCCCC2)C(c2ccc(Cl)cc2Cl)CC(=O)N1 (configuration not stated) | i | nt | nt | nt
Cc1ccc(C(=O)CSc2cnc3ccccc3n2)cc1C | nt | i | nt | i
Cn1ncc(Cl)c1C(=O)Nc1ccc(Cl)cn1 | i | i | nt | -100
CNC1C(O)[C@@H]2OC(O[C@@H]3C(O)C(O)C(N)C[C@H]3N)C(N)C[C@H]2O[C@H]1O[C@@H]1OC(CO)C(N)C(O)C1O (some centres not stated) | nt | i | i | nt
N#C/C(=C\c1c[nH]c2ccccc12)c1nnc2n1CCCCC2 | i | i | nt | i
CCOC(=O)c1c(C)nc2c(c1-c1cc(OC)ccc1OC)C(=O)c1ccccc1-2 | i | i | i | ?
CCSc1nnc(NC(=O)CSc2nnc(CNC(=O)c3ccccc3F)o2)s1 | nt | i | nt | -123.8
COC(=O)c1cccc(C23CC4(C2)[C@H](CN(CC2CCCCC2)[C@@H]4c2ccccc2)C3c2ccc(Cl)nc2)c1 (some centres not stated) | nt | i | i | nt
c1ccc(-c2nc3ccccc3nc2-c2ccccn2)nc1 | i | i | i | -86
CCOC(=O)c1cc(-c2ccc(OC(F)F)cc2)nc2nc(SC)[nH]c(=O)c12 | i | i | nt | i
COc1ccc(-c2nc3ccccc3n2Cc2ccc(C)cc2)cc1 | i | i | i | -82
O=C(NC1CCCCC1)N1CCCCCCC1 | i | i | i | i
S=c1nc(-c2ccccc2Cl)n(Cc2cccnc2)c2c1CCCC2 | nt | i | nt | -88
COC(=O)C(C(=O)Nc1ccccc1C)C1CCCC1 (configuration not stated) | i | i | i | -83
Cc1sc(NC(=S)NC(=O)CCc2ccccc2)c(C(N)=O)c1C | nt | i | nt | -121.5
SMILES | IMPase inh | 12-hLO inh | ALOX15B inhib | PNC assembly inh
O=C1NC2(CCCc3ccccc32)C(=O)N1Cc1nnc(-c2ccccc2Br)o1 (configuration not stated) | i | i | i | -83
CC(C)C[C@@H](CC(=O)N[C@@H](CCC(=O)O)CC(=O)O)NC(=O)[C@@H]1CCCC[C@H]1NC(=O)C[C@H](CCCN)NC(=O)C[C@H](CO)NC(=O)[C@@H]1CCCC[C@H]1N | nt | i | nt | nt
Cc1ccc(NC(=O)Nc2cccs2)c(Cl)c1 | i | ? | i | ?
Cc1ccc(OCCn2cc(C(=S)N3CCCC3)c3ccccc32)cc1C | i | ? | ? | -106
COC(=O)CCC(=O)NC(=S)Nc1sc(C)c(C)c1C(N)=O | nt | i | nt | -123.8
CCOC(=O)C1C(=O)CC(C)(O)C(C(=O)OCC)C1/C=C/c1ccccc1 (configuration not stated) | i | i | i | i
COc1ccc(-n2c(CCc3ccccc3)nnc2SCC(=O)NCc2ccccc2)cc1 | i | i | i | -108
N#CC1=C(SCC(=O)c2ccccc2)NC2=C(C(=O)CCC2)C1c1ccco1 (configuration not stated) | i | ? | i | -89.4
Cc1cc(F)ccc1S(=O)(=O)Nc1ccc2oc3c(c2c1)CC(C)CC3 (configuration not stated) | i | nt | nt | nt
Cc1ccc(C(C)(C)C)cc1 | nt | i | i | nt
O=c1cc(-c2ccccc2)nc2nc(CCc3ccccc3)[nH]n12 | i | i | i | -106.5
Cc1cccc(OCCC(=O)N(C)CC(=O)Nc2cccc3ccccc23)c1 | i | i | nt | ?
CC1(C)Oc2ccccc2OC1(O)c1ccc2ccccc2n1 (configuration not stated) | nt | i | nt | -113
